Reference: PubChem BioAssay (EPA / NIEHS)
Results filed as inconclusive are left out. Calls of active or inactive are those of the source. How the source made its calls, unless noted: active means hit-call score of the fitted dose curve at least 0.9, where 1 is the maximum; inactive means score below 0.9.

How the values were obtained:
[1] = ATG_BRE_CIS: Attagene CIS-FACTORIAL HepG2 Assay for human Bone Morphogenetic Protein (BMP) Response Element (BRE) (AID 2282933); conditions: HepG2 BMP response element reporter, Attagene transcription factor profiling; actives raise or lower the signal
Outline: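 Gain- or loss-of-signal was derived by bidirectional fitting against DMSO controls. The signal came from reporter mRNA, measured by RT-PCR and capillary electrophoresis, in HepG2 cells transiently carrying multiple reporter units and dosed for 24 h.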

[2] = ATG_E_Box_CIS: Attagene CIS-FACTORIAL HepG2 Assay for human Enhancer Box (E-box) (AID 2282936); conditions: HepG2 E-box cis-reporter transcription, actives raise or lower the signal
Outline: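 First, HepG2 cells receive multiple cis-regulated reporter constructs by transient transfection. Next, chemicals are applied for 24 h. Finally, reporter mRNA is quantified via RT-PCR and capillary electrophoresis, with DMSO as baseline.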

[3] = ATG_FoxO_CIS: Attagene CIS-FACTORIAL HepG2 Assay for human Forkhead box O (FoxO) (AID 2282943); conditions: HepG2 Attagene cis-reporter, FoxO element, mRNA; actives raise or lower the signal
Outline: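 Transfected HepG2 reporter cells exposed to test chemical for 24 h; reporter RNA measured by reverse transcription, PCR and fluorescent capillary electrophoresis; curves fitted for increases and decreases against DMSO.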

[4] = ATG_GRE_CIS: Attagene CIS-FACTORIAL HepG2 Assay for human Glucocorticoid Response Elements (GRE) (AID 2282947); conditions: HepG2 GRE cis-reporter, Attagene multiplex mRNA; actives raise or lower the signal
Outline: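 Endogenous transcription factor activity is read through cis-element reporter constructs transiently transfected into HepG2 cells. After 24 h treatment, labelled RT-PCR products are resolved by capillary electrophoresis; DMSO sets baseline for bidirectional curve fitting.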

[5] = ATG_PPRE_CIS: Attagene CIS-FACTORIAL HepG2 Assay for human Peroxisome Proliferator-activated Response Element (PPRE) (AID 2282958); conditions: HepG2 PPRE cis-element reporter, Attagene transcription factor profiling; actives raise or lower the signal
Outline: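 Cells are first transfected transiently with the multiplexed reporter library, then dosed for 24 h. Total RNA is reverse-transcribed, amplified, fluorescently end-labeled and HpaI-cut before capillary electrophoresis; activity is fitted bidirectionally against DMSO controls.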

[6] = ATG_SREBP_CIS: Attagene CIS-FACTORIAL HepG2 Assay for human Sterol Regulatory Element Binding (SREBP) (AID 2282962); conditions: HepG2 Attagene cis-factorial SREBP reporter, mRNA; actives raise or lower the signal
Outline: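 Transfected HepG2 (cis-regulated reporter library, endogenous TFs) → compound 24 h → total RNA → oligo(dT) RT → reporter-specific PCR → FAM primer extension, HpaI cut → CE fluorescence. Fit bidirectional vs DMSO.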

[7] = target: X-box-binding protein 1 (Homo sapiens) (UniProt P17861); experiment: ATG_Xbp1_CIS: Attagene CIS-FACTORIAL HepG2 Assay for human X-box Binding Protein 1 (XBP1) (AID 2282972); conditions: HepG2 XBP1 cis-element reporter, Attagene multiplex; actives raise or lower the signal
Outline: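 HepG2, transient MRTU transfection (cis-promoter driven), 24 h compound exposure. Total RNA → oligo(dT) RT → PCR → 6-FAM labeling → HpaI cut → CE. Bidirectional fit vs DMSO.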

[8] = ATG_M_06_TRANS: Attagene TRANS-FACTORIAL HepG2 Assay for M06 Transcription Factor (Internal Marker) (AID 2282983; active means hit-call score of the fitted dose curve at least 0.9, where 1 is the maximum;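 further: reporter transcript level by RT-PCR then capillary electrophoresis fluorescence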); conditions: HepG2 Attagene TRANS M06 internal marker reporter
Outline: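 Cells: HepG2, transient multi-reporter transfection. Exposure: 24 h. Detection: RT-PCR, 6-FAM labelling, HpaI digestion (2 h, 37 °C), capillary electrophoresis. Baseline: DMSO.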

[9] = target: Nuclear respiratory factor 1 (Homo sapiens) (UniProt Q16656); experiment: ATG_NRF1_CIS: Attagene CIS-FACTORIAL HepG2 Assay for human Nuclear Respiratory Factor 1 (NRF1) Orphan Gene (AID 2282987); conditions: HepG2 NRF1 cis-element reporter, Attagene multiplex; actives raise or lower the signal
Outline: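 Fluorescence intensity of labelled reporter cDNA fragments, resolved by capillary electrophoresis, served as readout for NRF1 cis-element activity. Transiently transfected HepG2 cells were dosed for 24 hours; activity in either direction was fitted against DMSO negative control.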

[10] = target: Peroxisome proliferator-activated receptor gamma (Homo sapiens) (UniProt P37231); experiment: ATG_PPARg_TRANS: Attagene TRANS-FACTORIAL HepG2 Assay for human Peroxisome Proliferator-activated Receptor-gamma (PPARg) (AID 2283007; active means hit-call score of the fitted dose curve at least 0.9, where 1 is the maximum)
Outline: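 A TRANS-format multiplexed reporter assay measures activity of an exogenous chimeric NR-Gal4 protein in HepG2 cells. After 24 h of chemical exposure, reporter transcripts are amplified, fluorescently labelled and sized by capillary electrophoresis, with gain of signal scored against DMSO.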

[11] = target: Nuclear receptor subfamily 1 group I member 2 (Homo sapiens) (UniProt O75469); experiment: ATG_PXR_TRANS: Attagene TRANS-FACTORIAL HepG2 Assay for human Pregnane X Receptor (PXR) (AID 2283008; active means hit-call score of the fitted dose curve at least 0.9, where 1 is the maximum)
Outline: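 Read-out is fluorescence of labelled reporter cDNA fragments separated by capillary electrophoresis after RT-PCR and HpaI digestion. Source: HepG2 cells carrying PXR-GAL4/UAS reporter constructs, treated 24 h; activity fitted upward relative to DMSO.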

[12] = target: Retinoic acid receptor RXR-alpha (Homo sapiens) (UniProt P19793); experiment: ATG_RXRa_TRANS: Attagene TRANS-FACTORIAL HepG2 Assay for human Retinoid X Receptor alpha (RXRa) (AID 2283012; active means hit-call score of the fitted dose curve at least 0.9, where 1 is the maximum)
Outline: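 Cells (HepG2) carried transiently transfected GAL4-responsive reporter units. Following a 24 h chemical incubation, reporter mRNA induction was read via RT-PCR fragment analysis; DMSO served as negative control and baseline.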

[13] = target: Cellular tumor antigen p53 (Homo sapiens) (UniProt P04637); experiment: TOX21_p53_BLA_p3_ratio: Tox21 HCT-116 p53 Agonism Beta-lactamase Assay, Ratio, Phase 3 (AID 2283596; active means hit-call score of the fitted dose curve at least 0.9, where 1 is the maximum)
Outline: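 HCT116 p53-bla cells (4000/well) given compound in DMSO (217-fold dilution) after 5 h, incubated 16 h at 37C. CCF4-AM substrate 2 h at room temperature; 460/530 nm emission ratio, gain fitted against DMSO.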

[14] = target: Cellular tumor antigen p53 (Homo sapiens) (UniProt P04637); experiment: TOX21_p53_BLA_p5_ratio: Tox21 HCT-116 p53 Agonism Beta-lactamase Assay, Ratio, Phase 5 (AID 2283599; active means hit-call score of the fitted dose curve at least 0.9, where 1 is the maximum)
Outline: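 HCT-116 p53-bla cells (4000/well) plated 5 h, dosed with compound (217-fold DMSO dilution) for 16 h at 37 C; CCF4-AM substrate 2 h at room temperature. Activity is the 460/530 nm emission ratio (405 nm excitation), fitted in gain-of-signal direction versus DMSO.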

[15] = ATG_PBREM_CIS: Attagene CIS-FACTORIAL HepG2 Assay for human Phenobarbital-responsive Enhancer Module (PBREM) (AID 2282955); conditions: HepG2 PBREM cis-reporter, Attagene multiplexed transcription; actives raise or lower the signal
Outline: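 Fluorescence of labelled reporter cDNA fragments, resolved by capillary electrophoresis, gives mRNA induction in transfected HepG2 cells treated for 24 h; DMSO serves as negative control and baseline.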

[16] = ATG_Sox_CIS: Attagene CIS-FACTORIAL HepG2 Assay for human SRY-box transcription factor (SOX) (AID 2282960); conditions: HepG2 Attagene cis-factorial SOX reporter, mRNA; actives raise or lower the signal
Outline: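 Transient MRTU transfection of HepG2; 24 h compound incubation; TriZol RNA, oligo(dT) RT, PCR, 6-FAM primer extension, HpaI cut, CE. Bidirectional fit, DMSO = baseline.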

[17] = ATG_NFI_CIS: Attagene CIS-FACTORIAL HepG2 Assay for human Nuclear Factor I (NFI) (AID 2282989); conditions: HepG2 cis-regulatory reporter, NFI response element transcription; actives raise or lower the signal
Outline: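 After transient transfection of HepG2 with cis-promoter reporter constructs and 24 h dosing, RNA is reverse-transcribed, amplified, 6-FAM end-labelled and HpaI-digested before capillary analysis. Bidirectional curve fitting against DMSO.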

[18] = target: human Retinoid X Receptor beta (RXRb), RXRB (gene 6257) (UniProt P28702); experiment: ATG_RXRb_TRANS: Attagene TRANS-FACTORIAL HepG2 Assay for human Retinoid X Receptor beta (RXRb) (AID 2283013; active means hit-call score of the fitted dose curve at least 0.9, where 1 is the maximum)
Outline: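 Multiplexed TRANS reporter assay in HepG2; 24 h dosing; reporter mRNA by RT-PCR/CE fluorescence; gain-of-signal relative to DMSO.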

[19] = target: Cellular tumor antigen p53 (Homo sapiens) (UniProt P04637); experiment: TOX21_p53_BLA_p4_ratio: Tox21 HCT-116 p53 Agonism Beta-lactamase Assay, Ratio, Phase 4 (AID 2283601; active means hit-call score of the fitted dose curve at least 0.9, where 1 is the maximum)
Outline: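 HCT-116 p53 beta-lactamase reporter cells (4000/well) preincubated 5 h, then compound (217-fold dilution of DMSO stock) for 16 h at 37C. CCF4-AM substrate added 2 h at room temperature; 460/530 nm emission ratio fitted upward versus DMSO.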

[20] = target: Hepatocyte nuclear factor 4-alpha (Homo sapiens) (UniProt P41235); experiment: ATG_HNF4a_TRANS: Attagene TRANS-FACTORIAL HepG2 Assay for human Hepatocyte Nuclear Factor 4 alpha (HNF4a) (AID 2282982; active means hit-call score of the fitted dose curve at least 0.9, where 1 is the maximum); conditions: HepG2 HNF4a transactivation reporter, mRNA readout
Outline: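 Gain-of-signal mRNA induction, relative to DMSO vehicle, was read after 24 h compound treatment of HepG2 cells bearing transfected GAL4-UAS reporters. Detection used RT-PCR, 6-FAM primer extension and capillary electrophoresis.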

Measured: AC50

Cellular tumor antigen p53 (Homo sapiens), sequence (P04637 whole entry, looked up): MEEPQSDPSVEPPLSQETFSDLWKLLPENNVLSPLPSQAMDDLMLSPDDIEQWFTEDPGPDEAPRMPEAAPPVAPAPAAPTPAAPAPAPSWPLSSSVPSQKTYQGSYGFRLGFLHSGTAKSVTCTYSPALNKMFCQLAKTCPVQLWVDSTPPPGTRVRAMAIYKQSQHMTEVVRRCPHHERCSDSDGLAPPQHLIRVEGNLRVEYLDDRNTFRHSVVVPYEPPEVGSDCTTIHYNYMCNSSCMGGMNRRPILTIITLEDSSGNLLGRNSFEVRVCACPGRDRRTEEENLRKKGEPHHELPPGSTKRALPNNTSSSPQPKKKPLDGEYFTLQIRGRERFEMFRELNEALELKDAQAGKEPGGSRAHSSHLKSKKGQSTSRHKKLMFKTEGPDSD
Nuclear respiratory factor 1 (Homo sapiens), sequence (Q16656 whole entry, looked up, the tested form may be a part): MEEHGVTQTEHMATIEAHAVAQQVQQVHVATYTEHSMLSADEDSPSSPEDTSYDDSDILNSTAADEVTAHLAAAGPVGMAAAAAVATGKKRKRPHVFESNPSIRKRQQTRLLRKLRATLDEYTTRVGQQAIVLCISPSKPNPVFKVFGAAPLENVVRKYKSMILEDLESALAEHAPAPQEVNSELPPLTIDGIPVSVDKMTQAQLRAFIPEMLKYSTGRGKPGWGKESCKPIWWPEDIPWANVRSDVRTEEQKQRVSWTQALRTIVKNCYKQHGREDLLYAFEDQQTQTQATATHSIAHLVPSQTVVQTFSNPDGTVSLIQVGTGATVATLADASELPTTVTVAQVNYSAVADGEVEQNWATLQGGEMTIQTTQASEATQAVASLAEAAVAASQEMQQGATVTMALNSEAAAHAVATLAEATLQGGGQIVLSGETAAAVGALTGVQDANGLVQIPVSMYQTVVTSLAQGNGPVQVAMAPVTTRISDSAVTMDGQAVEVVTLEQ
Peroxisome proliferator-activated receptor gamma (Homo sapiens), sequence (P37231 whole entry, looked up, the tested form may be a part): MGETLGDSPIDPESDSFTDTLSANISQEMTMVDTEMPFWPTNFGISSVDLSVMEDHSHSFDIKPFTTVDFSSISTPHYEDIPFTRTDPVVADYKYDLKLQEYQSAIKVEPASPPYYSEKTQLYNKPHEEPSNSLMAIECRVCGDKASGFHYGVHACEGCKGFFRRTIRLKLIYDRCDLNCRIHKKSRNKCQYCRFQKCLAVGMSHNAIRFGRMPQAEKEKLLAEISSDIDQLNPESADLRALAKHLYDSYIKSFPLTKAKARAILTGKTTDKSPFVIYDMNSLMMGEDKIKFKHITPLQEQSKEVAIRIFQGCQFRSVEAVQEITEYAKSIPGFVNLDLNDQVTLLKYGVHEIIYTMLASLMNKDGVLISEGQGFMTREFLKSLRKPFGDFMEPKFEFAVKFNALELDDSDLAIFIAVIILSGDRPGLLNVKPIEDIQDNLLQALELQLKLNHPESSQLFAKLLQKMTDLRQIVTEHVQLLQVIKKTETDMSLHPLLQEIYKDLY
Retinoic acid receptor RXR-alpha (Homo sapiens), sequence (P19793 whole entry, looked up, the tested form may be a part): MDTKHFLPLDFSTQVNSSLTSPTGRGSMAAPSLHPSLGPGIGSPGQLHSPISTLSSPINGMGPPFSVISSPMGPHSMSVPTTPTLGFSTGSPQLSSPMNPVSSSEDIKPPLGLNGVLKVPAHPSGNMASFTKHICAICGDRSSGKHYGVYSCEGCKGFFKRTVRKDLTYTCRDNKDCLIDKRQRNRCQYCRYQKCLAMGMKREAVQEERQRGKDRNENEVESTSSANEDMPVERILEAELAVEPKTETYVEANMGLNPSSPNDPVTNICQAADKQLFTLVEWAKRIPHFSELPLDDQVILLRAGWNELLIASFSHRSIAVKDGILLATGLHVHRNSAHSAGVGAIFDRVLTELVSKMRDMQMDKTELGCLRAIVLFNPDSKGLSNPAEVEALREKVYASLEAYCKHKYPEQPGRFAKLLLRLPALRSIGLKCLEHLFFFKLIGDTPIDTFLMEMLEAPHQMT
X-box-binding protein 1 (Homo sapiens), sequence (P17861 whole entry, looked up): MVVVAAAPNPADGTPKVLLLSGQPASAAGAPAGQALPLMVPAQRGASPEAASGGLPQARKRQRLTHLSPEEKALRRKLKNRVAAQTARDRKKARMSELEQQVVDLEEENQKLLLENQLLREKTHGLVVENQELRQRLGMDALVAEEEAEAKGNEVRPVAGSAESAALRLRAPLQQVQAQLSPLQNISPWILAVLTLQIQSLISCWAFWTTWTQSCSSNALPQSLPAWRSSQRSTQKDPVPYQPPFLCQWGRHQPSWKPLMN
human Retinoid X Receptor beta (RXRb), RXRB (gene 6257), sequence (P28702 whole entry, looked up): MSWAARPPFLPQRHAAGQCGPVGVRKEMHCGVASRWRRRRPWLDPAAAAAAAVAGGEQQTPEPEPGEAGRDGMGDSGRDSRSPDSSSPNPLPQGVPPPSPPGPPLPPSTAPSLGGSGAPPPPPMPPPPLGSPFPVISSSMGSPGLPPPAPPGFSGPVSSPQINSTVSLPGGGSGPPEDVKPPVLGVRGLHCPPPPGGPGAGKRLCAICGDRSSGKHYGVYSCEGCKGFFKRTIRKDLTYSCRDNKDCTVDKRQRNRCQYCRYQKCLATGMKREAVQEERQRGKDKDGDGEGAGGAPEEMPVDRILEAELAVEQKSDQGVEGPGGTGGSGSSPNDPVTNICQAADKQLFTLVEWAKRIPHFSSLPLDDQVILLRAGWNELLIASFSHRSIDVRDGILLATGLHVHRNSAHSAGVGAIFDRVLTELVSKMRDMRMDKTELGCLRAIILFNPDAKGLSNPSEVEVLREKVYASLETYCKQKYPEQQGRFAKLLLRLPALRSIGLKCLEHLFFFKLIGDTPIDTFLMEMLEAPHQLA
Nuclear receptor subfamily 1 group I member 2 (Homo sapiens), sequence (O75469 whole entry, looked up, the tested form may be a part): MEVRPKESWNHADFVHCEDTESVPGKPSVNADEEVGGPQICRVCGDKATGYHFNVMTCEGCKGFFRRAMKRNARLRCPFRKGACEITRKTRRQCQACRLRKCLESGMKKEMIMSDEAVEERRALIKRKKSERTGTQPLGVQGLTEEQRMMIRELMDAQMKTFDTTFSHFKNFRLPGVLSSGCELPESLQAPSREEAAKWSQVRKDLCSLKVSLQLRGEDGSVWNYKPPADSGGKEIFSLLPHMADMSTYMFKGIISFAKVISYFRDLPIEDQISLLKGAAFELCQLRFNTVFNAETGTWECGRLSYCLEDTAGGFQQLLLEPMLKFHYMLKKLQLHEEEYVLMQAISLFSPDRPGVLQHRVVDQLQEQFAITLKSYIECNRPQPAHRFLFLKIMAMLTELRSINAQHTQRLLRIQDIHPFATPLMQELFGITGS
Hepatocyte nuclear factor 4-alpha (Homo sapiens), sequence (P41235 whole entry, looked up, the tested form may be a part): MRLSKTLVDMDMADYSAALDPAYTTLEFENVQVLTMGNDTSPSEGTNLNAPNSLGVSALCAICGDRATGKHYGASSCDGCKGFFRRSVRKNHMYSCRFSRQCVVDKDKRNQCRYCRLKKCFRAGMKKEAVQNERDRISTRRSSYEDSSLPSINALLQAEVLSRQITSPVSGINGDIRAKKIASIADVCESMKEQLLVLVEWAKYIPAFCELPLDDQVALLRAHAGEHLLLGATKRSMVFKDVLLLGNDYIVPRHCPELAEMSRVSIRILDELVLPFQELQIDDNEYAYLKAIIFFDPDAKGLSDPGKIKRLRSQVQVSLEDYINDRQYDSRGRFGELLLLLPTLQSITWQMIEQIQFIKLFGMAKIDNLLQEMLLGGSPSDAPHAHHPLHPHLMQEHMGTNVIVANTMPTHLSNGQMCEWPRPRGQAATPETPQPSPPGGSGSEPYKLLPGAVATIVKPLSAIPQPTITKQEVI

Oc1cc(Cl)ccc1Cl
not listed: [15] | [16] | [17] | [18] | [19] | [20]
inactive: all other assays above

O=c1[nH]c(Cl)c(Cl)cc1Cl
active: [5] 15.8 µM | [10] 14.2 µM
not listed: [4] | [8] | [20]
inactive: all other assays above

CC(C)c1ccc(O)cc1
active: [18] 74.9 µM
not listed: [2] | [7] | [14] | [20]
inactive: all other assays above

Nc1ccc(Cl)c(Cl)c1
not listed: [2] | [4] | [7] | [16] | [17] | [19] | [20]
inactive: all other assays above

CCN(CC)C(=S)S
inactive: [2] | [3] | [4] | [16] | [6] | [8] | [17] | [12] | [18]
active: [10] 51.5 µM | [11] 3.68 µM

O=[N+]([O-])c1cc([N+](=O)[O-])c2ccccc2c1
active: [10] 6.62 µM | [11] 9.2 µM
not listed: [2] | [6] | [14] | [20]
inactive: all other assays above

Nc1ccccc1C(=O)Oc1ccc2ccccc2c1
active: [1] 161 µM | [16] 166 µM | [6] 65.5 µM | [9] 139 µM | [10] 54.9 µM | [11] 48.6 µM | [12] 152 µM
not listed: [3] | [5] | [14] | [17] | [20]
inactive: all other assays above

N#Cc1cccc(C#N)c1
not listed: [1] | [7] | [16] | [18]
inactive: all other assays above

CCC(C)c1cc(C(C)(C)C)cc(-n2nc3ccccc3n2)c1O (stereo not given)
active: [18] 8.72 µM
not listed: [1] | [2] | [7] | [12] | [13] | [14] | [15] | [19]
inactive: all other assays above
